Assay outcomes deposited in PubChem BioAssay by National Center for Advancing Translational Sciences (NCATS).
Gal4-VP16 FLuc = Gal4-VP16 reporter inhibition counter-screen; 3.5% of 310,000 active; Potency, µM (series often up to 53.6 µM), without a hit: at the highest dose activity, negative = inhibition, usual class: inhibitors; Drosophila S2 Gal4-VP16 UAS-luciferase, luminescence, 20 h;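 also: Gal4-VP16 expression switched on by copper sulfate through the metallothionein promoter; potency is read from the fitted curve at half-maximal effect; nearly all actives have a fitted effect of over 50% in size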
RORg inh = blocks mouse ROR gamma transcriptional activity; P51450; Drosophila S2 Gal4-RORgamma UAS-luciferase reporter, 20 h; Potency, µM (doses to about 53.6 µM), for the others: at the top dose activity change, negative = inhibition, actives largely listed as inhibitors; 5.4% of 310,000 active; also: potency is read from the fitted curve at half-maximal effect; nearly all actives have a fitted effect of over 60% in size
Target sequence (P51450 whole entry, looked up, the tested form may be a part): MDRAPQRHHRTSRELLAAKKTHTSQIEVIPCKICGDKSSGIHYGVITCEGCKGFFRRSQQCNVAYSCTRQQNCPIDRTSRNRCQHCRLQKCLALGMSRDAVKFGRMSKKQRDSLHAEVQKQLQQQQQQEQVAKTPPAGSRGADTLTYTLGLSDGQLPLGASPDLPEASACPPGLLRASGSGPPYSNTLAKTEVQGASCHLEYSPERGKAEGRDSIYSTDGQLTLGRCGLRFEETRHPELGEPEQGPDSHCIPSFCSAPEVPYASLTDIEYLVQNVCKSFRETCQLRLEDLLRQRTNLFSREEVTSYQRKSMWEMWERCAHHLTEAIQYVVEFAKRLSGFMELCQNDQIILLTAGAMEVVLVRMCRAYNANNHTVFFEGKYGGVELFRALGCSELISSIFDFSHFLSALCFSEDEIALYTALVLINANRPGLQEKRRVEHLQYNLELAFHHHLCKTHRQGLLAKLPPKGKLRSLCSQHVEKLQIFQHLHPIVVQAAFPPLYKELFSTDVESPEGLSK
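Luminescence from a UAS-regulated Photinus luciferase reporter in stably transfected Drosophila Schneider cells is measured; decreased signal marks ROR gamma inhibition. Fusion expression is induced by 700 uM copper sulfate for 20 hr.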
B2AR arrestin = recruits beta-arrestin to the human beta2-adrenergic receptor. beta-arrestin recruitment to beta2AR, cell-based reporter. Potency, µM (top dose mostly 46.1 µM), for inactives: at the highest dose activation, usual class: activators. 0.02% of 330,000 active;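 also: potency is read from the fitted curve at half-maximal effect; 0% = DMSO controls and full agonism = EC100 isoproterenol or metaproterenol; nearly all actives have a fitted effect of over 65% in size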
TSHR antagonist = antagonists of human thyroid stimulating hormone receptor. P16473. TSHR-expressing cells, TSH-stimulated cAMP HTRF, 2 h; stronger effect = lower value. activity change, negative = inhibition, % at 11.5 µM. 0.2% of 330,000 active;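 active = activity change below a set negative limit, meaning inhibition stronger than a set level, cut at about -70% in these data; inconclusive = activity change between two set negative limits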
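Read-out is FRET at 665 nm (cryptate excitation 337 nm) from a cryptate-tagged anti-cAMP antibody, competed by cell cAMP against cAMP-d2. Compounds are tested on freshly harvested TSHR cells challenged with 4nM TSH (EC80) for 2 hours at 37 deg C.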
ELG1 repair inh = inhibitors of ELG1-dependent DNA repair in HEK293T cells; HEK293T ELG1-luciferase reporter, luminescence, 16 h; DNA damage induced by 5-fluorouridine; Potency, µM (doses to about 46.1 µM), for the others: at the highest dose activity change, negative = inhibition, usual class: inhibitors; 2.3% of 330,000 active; AID 504467; also: potency is read from the fitted curve at half-maximal effect; nearly all actives have a fitted effect of over 55% in size
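HEK293T cells expressing luciferase-tagged ELG1 (2,000/well) received 5-Fluorouridine plus compound or DMSO for 16 hr at 37 °C. Luciferase was read by ONE-Glo luminescence after 30 min at room temperature.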
The depositor's hits bear a star; u = inconclusive; x = no result given; [ ] = remark or other dose. Shown are actives, neighbours in structure and some others; about 7.5% of the full set was active somewhere. Unless noted, calls follow the shape of the dose curve; as a rule, active = well fitted curve in the direction sought with a large enough effect; inconclusive = small, poorly fitted or top-dose-only effect, or another doubt; inactive = no such curve, though single readings can be large; an effect the other way counts as inactive or inconclusive. Unless noted, % is scaled to controls: 0 for no effect and ±100 for the full control effect.

SMILES | Gal4-VP16 FLuc | RORg inh | B2AR arrestin | TSHR antagonist | ELG1 repair inh
CCN(C(=O)CC(C)C)c1nnc(Cn2nnc3ccccc32)s1 | u | 17.7% | -0.2% | -6.2 | 8.2µM*
CC(=O)N1CCN(C(=O)COC(=O)CNC(=O)c2ccccc2C)CC1 | x | x | -1.2% | 14.4 | 10.5%
CC(C)(C)NC(=S)NNC(=O)c1ccccc1Cl | 1.41µM* | 0.447µM* | -0.3% | -0.2 | 8.1%
CNC(=S)NNC(=O)CNc1ccc(C)c(Cl)c1 | 12.6µM* | 5.62µM* | 0.0% | 29.6 | -8.2%
C=CCOc1c(Cl)cc(CNc2ccc(N(C)C)cc2)cc1OC | -0.9% | 24.7% | 0.2% | -107.9* | 10.7%
CCn1cc(CN2CCC(n3nccc3NC(=O)c3ccc4c(c3)OCO4)CC2)c(C)n1 | u | 0.7% | -0.9% | 33.2 | 15.0%
CCOc1ccccc1NC(=O)C1CCCCN1S(=O)(=O)c1ccccc1 (centres undefined) | x | x | -0.8% | -23.3 | 20.6µM*
CCNc1nc(OCC)nc(N2CCC(Cc3ccccc3)CC2)n1 | 3.98µM* | 5.62µM* | 0.2% | -9.3 | -0.9%
O=C(NNC(=O)C1CCC1)c1ccc(Cl)cc1 | -8.9% | 1.7% | -0.2% | 2.3 | 1.8%
Cc1ccc(C)c(N2CCN(C(=O)C34CC5CC(C3)CC(n3nnc(C)n3)(C5)C4)CC2)c1 | -13.2% | 6.4% | -1.1% | -27.4 | 20.6µM*
COc1cc(O)c(C(CC(=O)N2CCCCC2)c2ccc(N(C)C)cc2)c(OC)c1 (centres undefined) | 5.8% | 1µM* | 0.2% | 1.1 | 0.0%
O=C(c1cc(Sc2cccc(Cl)c2)nc2ccccc12)N1CCN(c2ccccn2)CC1 | u | 15.8% | 0.4% | -6.0 | 20.6µM*
O=C(CSc1nnc(CNC(=O)c2ccccc2)o1)Nc1nccs1 | -3.1% | -13.6% | -0.3% | 3.2 | u
OCc1cn(Cc2ccc(O)c3ncccc23)cn1 | x | x | -1.1% | 12.8 | x
CCOC(=O)CSc1nc(-c2ccccn2)ncc1OC | -5.6% | u | 3.8% | 7.1 | -9.4%
COc1cc(C(=S)N2CCOCC2)cc(Br)c1OS(=O)(=O)c1ccccc1 | -21.0% | 14.9% | -0.4% | -13.1 | 16.4µM*
CCNC(=S)N1CCN=C1Nc1nc(C)cc(C)n1 | 9.2% | 17.8µM* | -0.9% | -8.6 | u
CCOC(=O)c1sc(NC(=S)NC(=O)c2cccc(OC)c2)nc1C | u | 8.91µM* | -0.3% | 10.9 | 4.7%
O=C(c1ccc(S(=O)(=O)c2cccc(Cl)c2)c([N+](=O)[O-])c1)N1CCN(c2ccccn2)CC1 | u | u | -0.1% | -26.2 | 18.3µM*
CNNC(=S)NCCC1=CCCCC1 | u | u | -0.7% | -9.0 | 13.3%
CCCc1ccc(C(C)NC(=S)NC2CCCCC2)cc1 (centres undefined) | 3.55µM* | 2.51µM* | 3.7% | -29.9 | -13.7%
Cc1cc(C)nc(N/N=C/c2ccccc2)n1 | 16.9% | u | -0.4% | -4.1 | 0.1%
Cc1ccnc(NC(=O)c2ccc(S(=O)(=O)NCc3ccco3)cc2)c1 | x | x | -0.2% | 8.8 | 3.7%
CC1CSc2ccccc2NC1=S (centres undefined) | 7.94µM* | 7.08µM* | -0.6% | 1.6 | 0.6%
Clc1nc(CN2CCOCC2)nc2sc3c(c12)CCC3 | 22.7% | u | -0.1% | 4.4 | 1.3%
SMILES | Gal4-VP16 FLuc | RORg inh | B2AR arrestin | TSHR antagonist | ELG1 repair inh
CC(=O)N[C@H]1CSSC[C@@H](C(=O)N2CCC[C@H]2C(=O)N2CCC[C@H]2C(=O)N[C@@H](CCCCN)C(=O)N[C@@H](CC(=O)O)C(N)=O)NC(=O)CNC(=O)[C@H](Cc2c[nH]c3ccccc23)NC(=O)[C@H](CCCNC(=N)N)NC(=O)[C@@H](Cc2ccc(Cl)c(Cl)c2)NC(=O)[C@H](Cc2cnc[nH]2)NC(=O)[C@H](CCC(=O)O)NC1=O | -4.5% | 8.3% | x | x | x
CCOC(=O)C1C(C(=O)OC)=C(C2=CCCCC2)c2ccccc2N1S(=O)(=O)C(F)(F)F (centres undefined) | -9.1% | 27.0% | -0.6% | 3.7 | 18.3µM*
Cc1ccc(CC(=O)c2ccc(Cl)cc2)cc1 | 22.5% | 14.7% | -0.1% | 4.9 | u
CC1C/C(=N/N2C(=O)CSC2=S)CC(C)(C)C1 (centres undefined) | -7.7% | 10µM* | -0.2% | 4.3 | -2.3%
COC1C(O)COC1/C=C/c1ccccc1 (centres undefined) | -0.7%[10 µM] | -2.9%[10 µM] | x | x | x
COc1ccccc1-c1nnc(SC/C(O)=C(\C#N)c2nc3ccccc3[nH]2)n1C1CCCCC1 | 11.2µM* | 7.08µM* | 2.9% | 2.0 | u
S=C(NCCc1ccccc1)Nc1ccc(Cl)cc1 | u | 6.31µM* | -0.3% | -4.1 | u
Cc1ccc(CN2C(=O)c3ccccc3Sc3ccc(C(=O)NCCN4CCOCC4)cc32)cc1 | 1.8% | 22.1% | 0.2% | -135.5* | u
COc1ccc(CNc2nc(-c3ccc(N(C)C)cc3)nc3ccccc23)c(OC)c1 | 5.01µM* | 5.01µM* | x | x | x
O=C(O)C(Cc1ccccc1-c1ccccc1)C(=O)O | -7.8% | 0.9% | -0.5% | -4.9 | -5.9%
N/C(=N\NC(=O)c1ccc(F)cc1)c1cc2ccccc2oc1=O | u | 3.55µM* | 0.0% | -2.1 | 0.7%
CN(C(=S)NC(=O)c1ccccc1)C1CCCCC1 | 1.26µM* | 1.12µM* | -0.1% | -5.4 | u
Cn1cc(Cl)c(C(=O)NC2CCCCCC2)n1 | 24.1% | -3.5% | -0.2% | 5.8 | u
CC(C)COc1cccc(C(=O)N(CC(=O)Nc2ccccc2C(F)(F)F)Cc2ccco2)c1 | x | x | 0.0% | 1.5 | u
CCOc1cccc(-c2c(C(=O)N/N=C/c3ccc(C)s3)nnn2-c2nonc2N)c1 | 3.98µM* | 2.51µM* | 0.4% | 8.4 | u
O=C(CCS(=O)(=O)Cc1ccccc1)Nc1ncc([N+](=O)[O-])s1 | u | 7.94µM* | 0.0% | -30.7 | -0.3%
CCN1CCCC1Cn1c(-c2ccccc2)nc2c(NCCOC)nc(C)nc21 (centres undefined) | -2.1% | -0.9% | x | x | x
O=C(O)[C@@H](O)[C@@H](O)[C@@H](O[C@H]1O[C@@H](CO)[C@@H](O)[C@@H](O)[C@@H]1O)[C@@H](O)CO | -3.3%[17 µM] | -1.7%[16.9 µM] | x | x | x
Cc1ccc(NC(=S)NCc2ccccc2)c(C)c1 | 7.08µM* | 5.01µM* | -0.4% | 26.1 | u
CCCn1c(N2CCN(Cc3ccc(Cl)cc3)CC2)nc2ccccc21 | u | 11.2µM* | 0.4% | -6.6 | u
CC(C)(C)OC(=O)NCCCC[C@H](NC(=O)c1nc[nH]c1C(=O)NCC(=O)OCc1ccccc1)C(=O)OC(C)(C)C | u | 28.2µM* | 2.8% | -12.4 | -25.5%
O=C(Nc1nc2ccccc2[nH]1)c1ccc(S(=O)(=O)N2CCOCC2)cc1 | u | 10.8% | 3.0% | -23.3 | -5.0%
Cc1cc(/C=N/NC(=O)C(=O)N2CCCC2)c(C)n1-c1cccc(Br)c1 | -8.4% | 1.8% | 0.0% | 5.8 | -4.0%
N#Cc1cccc(NC(=O)N2CC3(CCN(C(=O)c4cccc(F)c4)CC3)C2)c1 | 10.0% | -14.5% | x | x | x
CCOC(=O)CSc1nc2ccc(NC(=O)CSc3nnnn3Cc3ccccc3)cc2s1 | -8.7% | 19.6% | -0.4% | -17.7 | -4.3%
COC(=O)Cc1ccc(NC(=S)NNC(=O)c2ccccc2Br)cc1 | 17.8µM* | 1.58µM* | 2.9% | 3.9 | 5.3%
